High-throughput results: PubChem BioAssay, National Center for Advancing Translational Sciences (NCATS)
Shown are actives, neighbours in structure and some others; about 2.4% of the full set was active somewhere.
WRN inhibitor – inhibitors of human WRN helicase; Potency, µM (top dose mostly 114 µM), without a hit: top-dose activity change, negative = inhibition, actives largely listed as inhibitors; AID 651768; hit rate 0.46% among 360,000; Q14191; WRN helicase unwinding, fluorescent forked duplex, kinetic; note: % is set by controls: 0 for no effect and ±100 for the full control effect; nearly all actives have a fitted effect of over 55% in size
Target sequence (Q14191 whole entry, looked up): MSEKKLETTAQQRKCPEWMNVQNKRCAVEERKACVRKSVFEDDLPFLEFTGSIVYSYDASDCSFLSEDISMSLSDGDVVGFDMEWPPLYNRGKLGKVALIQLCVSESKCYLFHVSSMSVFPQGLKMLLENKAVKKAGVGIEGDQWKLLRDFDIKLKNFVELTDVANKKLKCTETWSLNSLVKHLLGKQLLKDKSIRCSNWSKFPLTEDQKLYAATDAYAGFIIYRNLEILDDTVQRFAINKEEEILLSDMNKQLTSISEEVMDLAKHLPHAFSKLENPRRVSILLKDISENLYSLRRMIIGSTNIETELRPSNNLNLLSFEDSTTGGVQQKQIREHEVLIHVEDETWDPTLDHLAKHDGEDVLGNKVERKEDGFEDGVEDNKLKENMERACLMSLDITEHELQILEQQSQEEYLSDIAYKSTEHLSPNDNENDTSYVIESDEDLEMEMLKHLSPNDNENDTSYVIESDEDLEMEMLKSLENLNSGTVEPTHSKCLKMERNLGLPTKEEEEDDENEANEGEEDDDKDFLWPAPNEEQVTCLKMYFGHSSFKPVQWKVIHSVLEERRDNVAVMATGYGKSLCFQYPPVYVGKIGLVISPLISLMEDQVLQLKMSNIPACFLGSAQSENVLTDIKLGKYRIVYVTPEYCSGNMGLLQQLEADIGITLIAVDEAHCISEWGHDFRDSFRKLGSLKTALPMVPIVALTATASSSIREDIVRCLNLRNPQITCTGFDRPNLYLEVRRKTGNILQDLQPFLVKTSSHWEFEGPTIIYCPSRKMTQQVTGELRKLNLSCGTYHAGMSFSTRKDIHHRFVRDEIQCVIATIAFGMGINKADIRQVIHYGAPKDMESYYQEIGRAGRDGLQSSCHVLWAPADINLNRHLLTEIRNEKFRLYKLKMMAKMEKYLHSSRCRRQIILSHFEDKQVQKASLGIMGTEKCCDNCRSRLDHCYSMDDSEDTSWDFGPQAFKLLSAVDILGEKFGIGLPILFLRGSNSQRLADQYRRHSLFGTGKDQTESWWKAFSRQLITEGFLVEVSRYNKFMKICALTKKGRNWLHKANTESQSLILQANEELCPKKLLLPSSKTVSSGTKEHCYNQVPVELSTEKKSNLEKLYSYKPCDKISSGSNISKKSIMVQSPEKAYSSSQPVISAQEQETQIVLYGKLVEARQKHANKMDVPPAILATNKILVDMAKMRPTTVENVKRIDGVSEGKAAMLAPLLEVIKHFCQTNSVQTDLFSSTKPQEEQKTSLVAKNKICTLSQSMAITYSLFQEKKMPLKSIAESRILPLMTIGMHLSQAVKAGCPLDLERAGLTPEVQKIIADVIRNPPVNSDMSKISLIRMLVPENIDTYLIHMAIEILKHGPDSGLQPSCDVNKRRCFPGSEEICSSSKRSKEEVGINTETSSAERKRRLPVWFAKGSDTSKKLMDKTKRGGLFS
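WRN at 20 nM final preincubated with compound 15 min at room temperature; reaction started with 100 nM fluorophore/quencher forked duplex oligonucleotide and 2 mM ATP final. Unwinding followed kinetically by red fluorescence (ex 525, em 598 nm).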
Pol eta inh – inhibitors of human DNA polymerase eta | Q9Y253 | recombinant Pol eta, fluorescent DNA replication assay | Potency, µM (titrated, usually from 114 µM), inactives show top-dose activity change, negative = inhibition, usual class: inhibitors | hit rate 1.2% among 390,000 | AID 588591; note: % is set by controls: 0 for no effect and ±100 for the full control effect
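Fluorescent replication assay: 50 nM final substrate added after a 15 min room-temperature compound preincubation with 10 nM enzyme. Signal taken at 0 min and again at 10 min.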
Pol kappa inh – blocks human DNA polymerase kappa activity; Q9UBT6; purified Pol kappa, fluorescent DNA synthesis assay, 10 min; Potency, µM (titrated, usually from 107 µM), inactives show at the top dose activity, negative = inhibition, actives largely listed as inhibitors; hit rate 0.53% among 400,000; note: % is set by controls: 0 for no effect and ±100 for the full control effect
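Activity was followed as the change in fluorescence between reads at 0 and 10 min after starting the reaction with 50 nM substrate. Beforehand, 10 nM polymerase had been preincubated with compound for 15 min at room temperature.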
FEN1 inh – human FEN1 inhibition; P39748; Recombinant FEN1 flap cleavage, fluorescence, 15 min; Potency, µM (titrated, usually from 114 µM), for the others: at the highest dose activity change, negative = inhibition, hits mostly inhibitors; hit rate 0.35% among 390,000; note: % is set by controls: 0 for no effect and ±100 for the full control effect; nearly all actives have a fitted effect of over 65% in size
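Potency values derive from four-parameter Hill fits of normalized qHTS data. The reaction used 10 nM FEN1 preincubated 15 min at room temperature with compound, then 50 nM DNA substrate, read at 0 and 15 min.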
Pol iota inh – DNA polymerase iota (human) inhibition; Pol iota fluorescent replication assay, 10 min; Q9UNA4; Potency, µM (series often up to 115 µM), inactives show at the highest dose activity, negative = inhibition, actives largely listed as inhibitors; AID 588590; hit rate 1% among 390,000
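Fluorescent replication assay read twice, at 0 min and 10 min after adding 50 nM (final) substrate. Enzyme (10 nM) and compounds were first incubated 15 min at room temperature; enzyme-free buffer wells were negative controls.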
POLB inh – DNA polymerase beta (human) inhibition; P06746; Pol beta primer extension/strand displacement, fluorescence kinetic; Potency, µM (highest dose often 114 µM), for inactives: at the top dose activity change, negative = inhibition, hits mostly inhibitors; hit rate 1.3% among 340,000; note: % is set by controls: 0 for no effect and ±100 for the full control effect
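Pol beta (10 nM) and compounds were preincubated 15 min at room temperature, then 50 nM substrate (final) started primer extension/strand displacement. Reads were taken at 0 and 10 min; concentration-response data were fitted to a four-parameter Hill equation.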
* = called active by the depositor; u = inconclusive; x = no result shown; [ ] = another dose, or the depositor's remark. Calls come from the whole dose curve; as a rule, active = well fitted curve in the direction sought with a large enough effect; inconclusive = small, poorly fitted or top-dose-only effect, or another doubt; inactive = no such curve, though single readings can be large; an effect the other way counts as inactive or inconclusive. Potency is the fitted concentration of half-maximal effect.

SMILES	WRN inhibitor	Pol eta inh	Pol kappa inh	FEN1 inh	Pol iota inh	POLB inh
COC(=O)CCC(=O)OC1(C)C(=O)C=C2C=C3CCCN3C=C2C1=O (configuration not stated)	-3%	50µM*	u	u	u	-26%
Cc1cc(C(=O)CSc2nnc(-c3ccncc3)n2-c2ccccc2)c(C)n1C	u	u	-24%	1%	18µM*	45µM*
Cc1ccc2nc(-c3ccc(SCC(=O)Nc4ccc5c(c4)OCCO5)nc3)[nH]c2c1	0%	u	-30%	0%	u	14µM*
COc1cccc(OCc2cc(=O)n3c(-c4ccccc4)csc3n2)c1	x	-22%	-24%	-3%	-29%	20µM*
CC(=O)c1ccc(NS(=O)(=O)c2cccc(S(=O)(=O)c3ccc(Cl)cc3)c2)cc1	x	-5%	u	-15%	89µM*	5%
N#Cc1c(NCCN)nc(-c2ccco2)c2c1CCCC2	6%	-14%	-9%	-20%	-4%	56µM*
Cc1cc(C(Br)(Br)Br)nc2ccccc12	x	x	-16%	-17%	u	x
CCCCNS(=O)(=O)c1ccc2nc(SCC(=O)c3ccc(C#N)cc3)[nH]c2c1	u	u	1%	u	-2%	40µM*
Cc1cc(-c2ccc(N=Nc3ccc4c(S(=O)(=O)O)cc(S(=O)(=O)O)c(N)c4c3O)c(C)c2)ccc1N=Nc1ccc2c(S(=O)(=O)O)cc(S(=O)(=O)O)c(N)c2c1O	x	x	1.3µM*	x	x	x
Cc1ccc(CN(Cc2cc3cc(C)ccc3[nH]c2=O)Cc2nnnn2Cc2ccccc2)cc1	x	x	-6%	-13%	-17%	x
O=C(NCc1ccccc1)c1ccc(Cn2c(=O)c3cccn3c3cccnc32)cc1	x	10%	-8%	0%	-7%	-9%
O=C(c1cc(C(F)(F)F)cc(C(F)(F)F)c1)N1CCC2(CC1)CN(c1ncccn1)C2	x	x	-19%[60.1 µM]	x	x	x
COc1ccc(/C=C/c2nccc3ccccc23)cc1OC	x	x	0%	-19%	17%	x
CCCc1cc(=O)[nH]c(SCc2nc(-c3ccc(OCC)cc3)no2)n1	x	0%	-7%[60.1 µM]	-7%	-3%	30%
O=C(CSc1nnc(CNC(=O)c2c(F)cccc2F)o1)NCc1ccco1	u	u	-29%	0%	u	25µM*
COc1ccc(N(CC(=O)NCCSCc2ccco2)S(=O)(=O)c2ccccc2)cc1	-7%	-3%	-7%	-10%	38%	-11%
CC1Cc2ccccc2N1C(=O)COC(=O)c1ccc(O)cc1 (configuration not stated)	7%	-8%	15%	-5%	11%	5%
CC(=O)c1ccc(NC(=O)C2CCCN(S(=O)(=O)c3ccc4c(c3)CCCN4C(C)=O)C2)cc1 (configuration not stated)	x	2%	-1%[60.1 µM]	16%	13%	-1%
O=C(O)C1CC=CCC1C(=O)Nc1ccccc1 (configuration not stated)	-7%	u	-6%	-3%	10%	32µM*
COC(=O)c1ccc(NCc2c(O)ccc(O)c2Br)cc1Cl	50µM*	-10%	-4%	-20%	21%	x
CCn1c(SCC(=O)Nc2nccc(C)n2)nc2ccccc21	-19%	-21%	-5%	2%	u	79µM*
C/C=C\C=C/C(=O)Nc1cccc(C2=NOC3(C2)C[C@H](C(N)=O)N(C(=O)Cc2ccc([N+](=O)[O-])cc2)C3)c1 (some centres not stated)	-13%	-16%	-10%	-17%	25µM*	-8%
CC(C)Oc1ccc(CNC(=O)C2CCN(c3nc4ccccc4nc3C(F)(F)F)CC2)cc1	x	-6%	-4%	18%	-7%	-5%
COc1ccc(NC(=O)CSc2nc3c([nH]c4ccccc43)c(=O)n2-c2ccccc2)c(OC)c1	x	-4%	-5%[60.1 µM]	12%	21%	-10%
